# Laboratory results reported in PubChem BioAssay AID1851 (National Center for Advancing Translational Sciences (NCATS), 2009).
# The campaign covered roughly 16,000 compounds. About 4,000 (25%) were called active. Inconclusive results (about 26%) are left out. These entries were drawn from the full list. Values without a mark were called inactive. Calls come from the whole dose curve; as a rule, active = well fitted curve in the direction sought with a large enough effect; inconclusive = small, poorly fitted or top-dose-only effect, or effect the other way; inactive = no such curve, though single readings can be large or run the other way. Square brackets hold non-standard residues; d marks the D form. Peptide text beside a SMILES is read from it. * marks the point of attachment. ξ: configuration not given here. Cbz = O=C(OCc1ccccc1)*; ξA = CC(N)C(=O)O
# Target: Cytochrome P450 2C9 (Homo sapiens) (UniProt P11712)
# Sequence (P11712 whole entry, looked up): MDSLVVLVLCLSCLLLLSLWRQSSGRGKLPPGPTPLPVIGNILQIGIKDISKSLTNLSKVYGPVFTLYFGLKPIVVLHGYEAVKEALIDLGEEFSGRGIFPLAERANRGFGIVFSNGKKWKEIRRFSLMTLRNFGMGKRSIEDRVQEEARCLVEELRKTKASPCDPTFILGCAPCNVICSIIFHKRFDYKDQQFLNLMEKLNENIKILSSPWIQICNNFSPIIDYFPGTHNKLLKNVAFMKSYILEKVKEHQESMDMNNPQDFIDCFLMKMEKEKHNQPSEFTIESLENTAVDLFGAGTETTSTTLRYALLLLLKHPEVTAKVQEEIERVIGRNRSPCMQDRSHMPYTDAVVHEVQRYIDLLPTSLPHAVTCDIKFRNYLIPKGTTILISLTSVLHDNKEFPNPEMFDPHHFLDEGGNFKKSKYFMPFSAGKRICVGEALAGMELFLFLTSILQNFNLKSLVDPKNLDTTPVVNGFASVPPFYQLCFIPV
# Assay: Cytochrome panel assay with activity outcomes
# Details: recombinant CYP, pro-luciferin dealkylation, luminescence, p450-cyp2c9; series mostly up to 57.1 µM; activity, negative = inhibition: at the top concentration
# % is set by controls: 0 for no effect and ±100 for the full control effect.
Structure (SMILES),"activity, negative = inhibition",AC50
Cc1nc(-c2cccc(NC(=O)c3cc4cc(Br)ccc4oc3=O)c2)cs1,-14.4%,
Cc1ccc(-n2nnnc2C(=Cc2ccc(N(C)C)cc2)c2nnnn2-c2ccc(C)cc2)cc1,,3.55 µM (active)
CCOc1ccc(C2C(C(=O)O)c3ccccc3C(=O)N2CCN2CCOCC2)cc1 (configuration not stated),7.76%,
CCOC(=O)c1cc(-c2ccccc2)sc1NC(=O)C(C)(C)C,-29.5%,
O=C(O)[C@@H]1CCCN1,1.2% [at 11.4 µM],
Cc1ccc(N(Cc2ccccc2)Cc2ccccc2)cc1,-16.6% [at 11.4 µM],
C=CCNCCCCOc1c(Cl)cc(C)cc1Br,28.8%,
O=c1c(-c2ccccc2)nc2cnc(N3CCNCC3)nc2n1-c1ccccc1,-22%,
N[C@H](CO)C(=O)NCC(=O)O (H-[dS]-Gly-OH),7.87% [at 11.4 µM],
Fc1cc2nc(-c3ccncc3)[nH]c2cc1F,,7.94 µM (active)
COC(=O)CNC(=O)C(C)NC(=O)CNC(=O)OCc1ccccc1 (stereo not drawn) (Cbz-Gly-[ξA]-Gly-OMe),-11.6%,
COc1ccc2cc(C)c3nnc(SCC(=O)Nc4nc(-c5ccccc5)cs4)n3c2c1,,2.82 µM (active)
O=C(/C=C\C=C/c1ccc2c(c1)OCO2)N1CCCCC1,-34.7% [at 25.6 µM],
CCCCOc1ccc(/C=C/C(=O)NCCc2nc3ccccc3[nH]2)cc1,,6.31 µM (active)
CC(C)CC1CC(=O)OC1(C)C(=O)CSc1nc2ccccc2s1 (configuration not stated),,28.2 µM (active)
CC(C)(C)C(=O)[C@H]1[C@H](c2ccccc2)[C@@]2(N=C(c3ccccc3)OC2=O)C2c3ccccc3C=NN21 (some centres not stated),,15.8 µM (active)
CCc1ccc(OCCCC(=O)Nc2ccc(N3CCCCC3)cc2)cc1,-21.4%,
O=S(=O)(N/N=C\c1cccn1-c1ccccc1)c1ccc2ccccc2c1,4.26%,
COc1cc(C(=O)NC(=S)Nc2cccc(-c3cc4ccccc4oc3=O)c2)cc(OC)c1OC,,3.55 µM (active)
COc1ccccc1-c1ccc2ncnc(NCCN3CCOCC3)c2c1,-10.8% [at 2.29 µM],
CCCC/C=C/C(NC(=O)c1ccc(C(F)(F)F)cc1)c1ccccc1 (configuration not stated),,2 µM (active)

Structure (SMILES),"activity, negative = inhibition",AC50
O=C(CCc1ccccc1)NNC(=S)NC(=O)c1ccccc1,,15.8 µM (active)
O=C(c1ccco1)N1CCC2(CCN(Cc3ccccc3)CC2)CC1,6.93%,
CC(=O)n1nc(-c2ccco2)nc1N,-29.7%,
N#Cc1ccc(CN2CCCC3(CCN(S(=O)(=O)c4ccccc4)CC3)C2)cc1,,12.6 µM (active)
Cc1ccc(NC(=O)CN(C)C(=O)CSc2n[nH]c(N)n2)cc1,-22.5%,
CCOC(=O)C1C(=O)C=C(c2ccc(NS(C)(=O)=O)cc2)CC1c1ccco1 (configuration not stated),,4.47 µM (active)
O=C(NCCCN1CCCCCC1)C1CC(=O)N(CCc2ccccc2)C1 (configuration not stated),-5.16%,
C=CCOC(=O)C1=C(C)NC(SCC(=O)OCC)=C(C#N)C1c1ccc(C)cc1 (configuration not stated),,7.94 µM (active)
O=C(Nc1ncc(Cc2ccccc2)s1)C1COc2ccccc2O1 (configuration not stated),,6.31 µM (active)
S=C(S)O[C@@H]1C[C@@H]2C[C@H]1[C@@H]1CCC[C@H]21,,3.98 µM (active)
CN1CCN(c2ncc3ncc(=O)n(-c4ccccc4)c3n2)CC1,15.8%,
COc1ccc(NC(=O)N2CC[C@@]3(CCCN(C(=O)c4cccn4C)C3)C2)cc1,-3.34%,
CC(C)(C)C(=O)Nc1nnc(SCC(=O)NCc2cccs2)s1,-22.3%,
Cc1onc(-c2c(Cl)cccc2Cl)c1C(=O)N1CCc2ccccc2C1,,3.16 µM (active)
Cn1c(=O)n(C)c2cc(/C=N/n3cnnc3)ccc21,,2.24 µM (active)
N=C1SCC(=O)N1c1nc(-c2ccccc2)cs1,-16.5%,
Cc1ccc(/C=C2\Sc3ccccc3C2=O)s1,,3.55 µM (active)
COC(=O)c1cc(C#N)c(Oc2ccc(OC)cc2)nc1C,,14.1 µM (active)
Cc1cnc(CNc2ncnc3ccc(-c4ccc5c(c4)OCO5)cc23)cn1,-11.4% [at 2.29 µM],
COc1ncc2nc(-c3ccc(Cl)cc3)c(=O)n(-c3ccccc3)c2n1,-18.4%,
COc1ccc(-c2nc3cnc(N4CCN(C)CC4)nc3n(CCC#N)c2=O)cc1,1.14%,

Structure (SMILES),"activity, negative = inhibition",AC50
CCNc1ncc2nc(-c3ccc(OC)cc3)c(=O)n(Cc3cccs3)c2n1,-26.2%,
CCOC(=O)C1C(=O)NC(C)C1c1ccccc1 (configuration not stated),-20.7%,
C1CCC(N=C(NC23CC4CC(CC(C4)C2)C3)N2CCOCC2)CC1,11.7%,
O=C(O)C(Cl)(c1ccccc1)c1ccccc1,-22.8% [at 11.4 µM],
CCCS(=O)(=O)N1CCCC(C(=O)NCCCOC(C)C)C1 (configuration not stated),-21.8%,
COc1cc(NC(=O)c2ccc(COCC(F)(F)F)cc2)cc(OC)c1OC,22.1%,
N#Cc1c(-c2ccccc2)no[n+]1[O-],4.32%,
COc1ccc(C2/C(=C(/O)c3ccc(Cl)cc3)C(=O)C(=O)N2CCN2CCOCC2)c(OC)c1 (configuration not stated),-24.6%,
COc1ccc(S(=O)(=O)NNC(=O)C2Cc3c(ccc4ccccc34)O2)cc1 (configuration not stated),,7.94 µM (active)
COCC(=O)N1CCC2(CCCN(c3cccc(-c4ccccc4)c3)C2)CC1,,25.1 µM (active)
CCCOc1ccc(/C=C/C(=O)Nc2ccc([N+](=O)[O-])cc2C)cc1OC,3.29%,
NS(=O)(=O)c1cc(C(=O)O)c(Cl)c([N+](=O)[O-])c1Cl,8.24% [at 11.4 µM],
COc1ccc2[nH]cc(CCNc3ncnc4ccc(-c5cccc(C#N)c5)cc34)c2c1,,0.0631 µM (active)
O=C(c1ccc(Br)cc1)c1cc([N+](=O)[O-])ccc1N1CCCCC1,,2.51 µM (active)
CCCCCC(=O)O[C@H](CC(=O)O)C[N+](C)(C)C,-7.97%,
O=C(N/N=C/c1cccc([N+](=O)[O-])c1)c1cc2c(ccc3ccccc32)o1,8.69%,
Cc1ncc(COP(=O)(O)O)c(C)c1O,5.34% [at 11.4 µM],
Cn1c(=O)c2[nH]c(-c3ccc(S(=O)(=O)O)cc3)nc2n(C)c1=O,-12.8%,
CCCCNC(=O)CN1C(=O)NC2(CCCc3ccccc32)C1=O (configuration not stated),,2.24 µM (active)
CCn1c(=O)[nH]c2ccccc2c1=O,17.7%,
